Screening data from PubChem.
This is a sample that favours compounds with a hit; in the whole collection about 7.2% have one here.
Mot1-301 SUMO: inhibitors of SUMOylation pathway: yeast Mot1-301 growth rescue. S. cerevisiae Mot1-301 growth rescue, ATP luminescence, 38.5C; percent above DMSO median, 100 means doubled. growth rescue, % at 18.8 µM. actives 1% (n = 320,000). AID 2716;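 active means every valid replicate shows activation above 250% relative to neutral control wells; inactive means the rest, any valid replicate at or below 250%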;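 further: OY570 slx delta 5 strain wells were the positive control but not used for scaling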
ALR inh: human ALR oxidase inhibition via reduced H2O2; purified ALR, DTT oxidation, H2O2 HRP-luminol luminescence; P55789; AID 485317; actives 3.8% (n = 290,000); inhibition, % (concentration not given with the values);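 active means mean replicate inhibition above about 79%, with every replicate also reaching it, limit read from the data; inconclusive means only one of the two criteria met; inactive means mean below limit and not every replicate reaching it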
A1 inh: inhibitors of the anti-apoptotic protein A1, read as caspase activation | MEF A1-2A-BIM cells, Caspase-Glo 3/7 luminescence, 3 h; percent of clofoctol response, vehicle zero | caspase activation, % (test concentration not listed) | actives 0.066% (n = 330,000);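 active means over half of replicate activation scores above 10%, or exactly half above 10 with the replicate mean above 10; inconclusive means replicate mean below 10 yet half the replicates above 10; inactive means over half of replicates below 10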
Efflux pump inh: blocks antifungal efflux pumps in multiplex yeast assay; S. cerevisiae Candida pump triplex, Nile Red efflux; inhibition, % at 10 µM; actives 0.44% (n = 330,000); AID 485275;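 active means plate passing quality check with inhibition over a set limit, or well fluorescence over plate mean plus 4 SD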;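 further: Nile Red retained in pooled yeast measured as flow cytometry median fluorescence; 0% = buffer negative control and 100% = Enniatin B positive control; higher means more Nile Red kept so more efflux inhibition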
AHR act: human AHR activation | AID 2796 | actives 2.5% (n = 320,000) | AHR-responsive luciferase reporter cells, luminescence | activation, % at 5 µM | P35869; in the data active means activation above about 47%;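 further: 0% = vehicle wells and 100% = reference agonist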
Target sequence (P35869 whole entry, looked up): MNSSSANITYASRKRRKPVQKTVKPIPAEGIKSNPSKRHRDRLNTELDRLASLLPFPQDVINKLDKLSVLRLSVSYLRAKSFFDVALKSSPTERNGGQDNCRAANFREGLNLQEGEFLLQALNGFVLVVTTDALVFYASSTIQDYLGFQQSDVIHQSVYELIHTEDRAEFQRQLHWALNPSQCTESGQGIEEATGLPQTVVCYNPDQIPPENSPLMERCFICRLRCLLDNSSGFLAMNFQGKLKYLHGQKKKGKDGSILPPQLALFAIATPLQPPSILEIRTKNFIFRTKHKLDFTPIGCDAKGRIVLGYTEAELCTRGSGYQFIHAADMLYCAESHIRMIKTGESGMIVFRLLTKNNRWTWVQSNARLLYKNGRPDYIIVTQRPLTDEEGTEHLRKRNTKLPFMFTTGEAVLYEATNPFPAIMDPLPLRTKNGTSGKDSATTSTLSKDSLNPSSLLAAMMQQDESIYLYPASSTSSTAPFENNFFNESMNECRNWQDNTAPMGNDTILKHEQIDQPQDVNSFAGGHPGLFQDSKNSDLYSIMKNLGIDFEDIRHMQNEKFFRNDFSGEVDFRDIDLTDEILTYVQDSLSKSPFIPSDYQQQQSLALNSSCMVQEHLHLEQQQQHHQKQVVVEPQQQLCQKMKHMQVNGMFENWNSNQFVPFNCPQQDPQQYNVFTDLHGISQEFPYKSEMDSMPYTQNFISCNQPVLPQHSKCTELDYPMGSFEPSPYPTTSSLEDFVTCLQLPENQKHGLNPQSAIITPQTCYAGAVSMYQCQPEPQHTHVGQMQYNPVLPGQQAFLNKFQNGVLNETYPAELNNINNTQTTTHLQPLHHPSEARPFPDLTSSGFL
VLA-4 inh: inhibition in a human VLA-4 binding assay | P13612 | VLA-4 expressing cells, ligand binding flow cytometry | inhibition, % (about 7 µM as worked out from the volumes in the protocol) | actives 0.2% (n = 330,000); in the data active means inhibition above about 50%
* marks the source's active call; other numbers are inactive results; i = inactive; ? = inconclusive; . = no result given.

SMILES | Mot1-301 SUMO | ALR inh | A1 inh | Efflux pump inh | AHR act | VLA-4 inh
O=[N+]([O-])c1ccc(CSC2=NCCN2)cc1 | -6.2 | 99.1* | 0.4 | 0.2 | -0.3 | -4.2
O=C(N/N=C\c1cccs1)c1sccc1-n1cccc1 | . | 38.5 | -0.3 | -0.2 | 66.5* | -10.0
Cc1nn(C)c(C)c1S(=O)(=O)N1CCCC(C(=O)N2CCN(c3ccccc3)CC2)C1 (stereo not drawn) | -12.5 | . | 0.8 | 0.0 | 0.1 | -2.5
COc1cc(/C=N/n2cc(-c3ccccc3)[nH]c2=S)cc(OC)c1O | 540.1* | . | -0.2 | -0.1 | 23.0 | -1.9
Cc1ccc2nc(SCC(=O)c3cc(C)n(C)c3C)[nH]c2c1 | . | ? | -0.1 | -0.2 | 51.7* | 8.6
CC(C)c1ccc(C2c3[nH]c4ccccc4c3C[C@H]3C(=O)N(c4ccccc4C(=O)N4CCC(C(=O)O)CC4)C(=O)N23)cc1 (stereo partly drawn) | 12.2 | 98.0* | -0.2 | 0.2 | 9.6 | -5.1
c1coc(-c2ccnc(-n3cccc3)n2)c1 | 28.8 | . | -1.3 | -0.1 | 3.0 | 6.9
CC(C)n1cnnc1SCC(=O)Nc1ccc(N2CCCCC2)cc1 | 0.9 | 98.8* | -0.5 | 0.0 | 3.0 | 6.9
O=[N+]([O-])c1ccc(O)c(/C=N\N=C2c3ccccc3-c3ccccc32)c1 | -25.2 | -1.7 | -1.9 | -0.3 | 47.5* | 20.3
COc1ccc2c3c([nH]c2c1)C(C)N(CCC(=O)NN)CC3 (stereo not drawn) | 16.2 | 59.4 | 0.7 | 0.1 | . | 8.7
CNC(=O)C1CCN(S(=O)(=O)c2c(C)noc2/C=C/c2ccc(OC)cc2)CC1 | 11.9 | 0.5 | -0.1 | -0.1 | 2.2 | -13.2
CC(Sc1nc(O)c(-c2ccccc2)c(=O)[nH]1)C(=O)Nc1ccc(Cl)cc1 (stereo not drawn) | -12.2 | . | -1.4 | -0.1 | 1.8 | 5.0
C=CCNc1nc2c(c(=O)n(C)c(=O)n2C)n1Cc1ccc(F)cc1 | -4.8 | -1.1 | -0.9 | -0.2 | -2.4 | 17.2
COc1ccc2c(c1O)C(=O)c1ccccc1C2=O | -4.6 | -20.2 | -0.6 | 0.0 | 0.7 | -32.7
COC(=O)C(NNc1ccccc1C)(NC(=O)c1ccc(F)cc1)C(F)(F)F (stereo not drawn) | -2.4 | 97.9* | -1.4 | 0.0 | 45.5 | -0.9
CN(C)c1ccc(NC(=O)CCCCCn2nnc3ccccc3c2=O)cc1 | -12.4 | 98.5* | 0.2 | 0.1 | 2.6 | 9.9
COc1ccccc1C(=O)N/C(N)=N/c1nc2ccccc2o1 | 1.0 | . | -2.6 | -0.1 | 69.2* | -4.7
CCOc1ccccc1NC(=O)c1ccc([N+](=O)[O-])cc1 | -1.5 | -2.6 | -1.6 | -0.1 | 41.0 | 0.0
Cc1cccc(OCC(=O)N/N=C\c2cn(C)c3ccccc23)c1 | 8.4 | -1.2 | -0.9 | 0.1 | 72.3* | 0.0
CC(Oc1ccccc1)C(=O)N=C1SC2CS(=O)(=O)CC2N1CCc1ccccc1 (stereo not drawn) | -12.5 | -2.9 | -0.5 | 0.6 | 7.3 | 1.6
CCOCCCNC(=O)c1c(-c2ccccc2)noc1C | 338.0* | . | 1.4 | 0.0 | 0.9 | 4.1
CCn1c(SCC(=O)N2CCOCC2)nc2c(c1=O)SC(C)C2 (stereo not drawn) | -2.9 | -6.8 | 1.0 | 0.1 | 3.6 | -11.0
CC(C)(CNC(=O)Cc1ccc(NS(=O)(=O)c2cccc(C(F)(F)F)c2)cc1)N1CCOCC1 | 1.9 | 2.2 | 0.0 | 0.0 | -0.9 | -6.3
CC(=O)Nc1ccc(NCN2C(=O)C3C4CCC(C4)C3C2=O)cc1 (stereo not drawn) | 19.6 | 84.6* | 0.1 | -0.1 | -2.7 | -6.0
COc1cc(C2/C(=C(\O)c3ccc4c(c3)OCCO4)C(=O)C(=O)N2Cc2ccco2)cc(OC)c1OC (stereo not drawn) | -11.7 | -2.4 | 1.9 | -0.2 | . | -0.2
SMILES | Mot1-301 SUMO | ALR inh | A1 inh | Efflux pump inh | AHR act | VLA-4 inh
CC(C)N(c1ccccc1)c1ccc(NC(=S)NCCN(C)C)cc1 | -12.4 | 98.9* | -0.1 | 0.0 | 1.6 | 23.0
O=[N+]([O-])c1ccc(C2Nc3cccc4cccc(c34)N2)cc1 | 2.3 | -4.8 | -0.2 | -0.4 | 19.2 | -7.7
Cn1c(NC(=O)/C=C\c2ccccc2)cc(=O)n(C)c1=O | -10.8 | -17.9 | -0.4 | 0.1 | 49.8* | 15.0
COC(=O)c1c(-c2ccccc2)csc1NC(=O)c1ccco1 | 28.5 | -2.1 | -1.6 | 0.2 | -1.5 | 41.8
CCC(C)(C)NC(=O)C(C(C)C)N(CC1CCCO1)C(=O)CNS(=O)(=O)c1ccc(F)cc1 (stereo not drawn) | 3.5 | -3.4 | 0.5 | -0.3 | -1.4 | 2.6
CCOc1ccc(S(=O)(=O)Nc2nc3ccccc3nc2N2CCN(C)CC2)cc1 | -21.9 | 6.0 | 1.1 | 0.0 | 11.9 | 22.7
O=C(NCc1cccnc1)c1ccc(-c2cc(Cl)ccc2Cl)o1 | 18.5 | 11.4 | -0.5 | 0.0 | 76.0* | -10.5
CCCCCCCC(=O)N/N=C(\C)c1cccnc1 | -18.1 | . | -0.8 | -0.1 | 10.5 | 0.5
Cn1cc(CC(=O)NCCCN2CCCC2=O)c2ccccc21 | 4.2 | -33.1 | 0.7 | 0.2 | -1.3 | -8.1
Cc1ccc(C=Nc2ccc(N(C)C)cc2)o1 | -35.5 | 98.1* | -0.2 | -0.1 | 14.5 | -1.7
O=C(N/N=C/c1cccs1)c1cc(-c2ccc(Cl)s2)[nH]n1 | 7.3 | -0.6 | -0.4 | 0.1 | 32.5 | i
Cc1noc(NS(=O)(=O)c2ccc(NC(=O)CSc3nnc(-c4ccccc4)n3C3CCCCC3)cc2)c1C | -2.4 | 98.1* | 0.8 | 0.3 | -0.6 | -9.2
Cc1ccc([N+](=O)[O-])cc1S(=O)(=O)Nc1ccc(OCC(=O)N2CCOCC2)cc1 | -19.2 | -3.3 | 0.7 | 0.0 | 1.4 | 8.6
O=C(Nc1ccc(Cl)cc1)c1csc(-c2ccccc2)n1 | 18.6 | 0.2 | 0.0 | -0.1 | 96.8* | -5.7
O=c1nc2n(c3c4c(sc13)CCC4)CCC2 | 2.4 | 22.0 | 2.3 | -0.1 | -7.0 | -6.8
CCc1ccc2oc(-c3ccc(OC)cc3)cc(=Nc3c(C)n(C)n(-c4ccccc4)c3=O)c2c1 | 3.3 | 1.1 | -8.4 | 0.2 | 56.6* | 4.6
COc1ccc(CCNC(=O)C(=O)Nc2ccc3c(c2)OCO3)cc1OC | 2.8 | -6.1 | 1.0 | -0.1 | 3.5 | 16.5
CCCCC(=O)Nc1cccc(NC(=S)NC(C)=O)c1 | -12.1 | 0.9 | 0.0 | 0.0 | 4.8 | -0.1
N/C(=N\OC(=O)c1cc(Cl)ccc1Cl)c1cccnc1 | 9.8 | . | -1.2 | 0.0 | 34.2 | 32.7
CCCc1cc(=O)[nH]c(SCc2cccnc2)n1 | -15.9 | 97.2* | -0.2 | 0.1 | 2.8 | 34.9
CCCc1c(C(=O)N/N=C/c2cccs2)nnn1-c1nonc1N | -10.1 | -2.7 | 0.1 | -0.2 | 61.3* | 18.4
Cc1ccn2cc(-c3cccc(NC(=O)C(C)C)c3)nc2c1 | 21.9 | 4.2 | -1.1 | -0.1 | 6.5 | -1.5
